Measured values taken from PubChem BioAssay (NCATS).
“And” between values parts separate entries of the source, which are not always exact repeats. Equal values may be shown once. Results filed as inconclusive are left out. A call without a number means that no potency is given here. The source made the active and inactive calls. Calls follow the shape of the full dose curve.

Legend:
[1] = Cytotoxicity counterscreen for inhibitors of SARS-CoV-2 cell entry (AID 1645845); also: nearly all actives have a fitted effect of over 50% in size
In short: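 48 h compound treatment (after 1 h preincubation), HEK293-ACE2 cells, 37 C/5% CO2; ATP luminescence endpoint; normalized to cell wells and media blanks.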

[2] = Primary qHTS to identify inhibitors of SARS-CoV-2 cell entry (AID 1645846); details: activity change, negative = inhibition: at 57.1 µM (top of the series) unless noted; also: nearly all actives have a fitted effect of over 45% in size
In short: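 HEK293-ACE2 (Expi293F, stable hACE2), 1500 cells/well, o/n 37C; cpd 23 nL pin, 1 h; MLV-PP w/ SARS-CoV-2-S (Wuhan-Hu-1, Δ19 C-term); 48 h 37C; Bright-Glo luminescence; normalized vs S-PP and bald PP.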
Potency is read from the fitted curve at half-maximal effect.

With `N#Cc1ccc(NC(=O)Nc2ccccc2Br)c2n[nH]nc12` the Potency [1] was “inactive” and the Potency [2] was “inactive”.
For `CC(C)(C)c1cc(C(=O)O)c(NC(=O)Nc2ccc3[nH]ncc3c2)s1`, the Potency [1] was “inactive” and the Potency [2] was “inactive”.
For `Cn1cc(-c2ccc3nnc(Sc4ccc5ncccc5c4)n3n2)cn1`, the Potency [1] was “inactive” and the Potency [2] was “inactive”.
For `CCCCCCCCCCCCCC(=O)OC(C)C`, the Potency [1] was “inactive” and the Potency [2] was “inactive”.
For `C/C(=C1\CCOC(=O)S1)N(C=O)Cc1cnc(C)nc1N`, the Potency [1] was “inactive” and the Potency [2] was “inactive”.
With `O=C(Nc1cccc(C2=NCCN2)c1)Nc1cccc(C2=NCCN2)c1` the Potency [1] was “inactive” and the Potency [2] was “inactive”.
With `CN(C(=O)C(Cl)Cl)c1ccc(OC(=O)c2ccco2)cc1` the Potency [1] was “inactive” and the Potency [2] was “inactive”.
For `CC(=O)Nc1ccc(O)cc1`, the Potency [1] was “inactive” and the activity change, negative = inhibition [2] was -27.9%.
With `N#CCNC(=O)c1ccc(-c2ccnc(Nc3ccc(N4CCOCC4)cc3)n2)cc1` the Potency [1] was 31.6 µM (active) and the Potency [2] was 10 µM (active).
With `O=C(O)CCc1ccc(NCc2cccc(Oc3ccccc3)c2)cc1` the Potency [1] was “inactive” and the activity change, negative = inhibition [2] was -10.2%.
With `CCN1CCN(c2cc3c(cc2F)c(=O)c(C(=O)O)cn3C2CC2)CC1` the Potency [1] was “inactive” and the Potency [2] was “inactive”.
For `NCCCC(N)(C(=O)O)C(F)F` (configuration not stated), the Potency [1] was “inactive” and the Potency [2] was “inactive”.
In the case of `C#CC(C)(CC)OC(=O)c1ccccc1C(=O)O` (configuration not stated), the Potency [1] is reported as “inactive” and the activity change, negative = inhibition [2] is reported as 3.66%.
For `NC(=O)c1ccc(I)c([N+](=O)[O-])c1`, the Potency [1] was “inactive” and the activity change, negative = inhibition [2] was -6.13%.
With `Nc1ccccc1NC(=O)c1ccc(CNC(=O)OCc2cccnc2)cc1` the Potency [1] was “inactive” and the Potency [2] was “inactive”.
With `CC1=C(/C=C/C(C)=C/C=C/C(C)=C/C(=O)O)C(C)(C)CCC1` the Potency [1] was “inactive” and the Potency [2] was “inactive”.
For `Cc1cc2c(cc1C1(c3ccc(C(=O)O)cn3)CC1)C(C)(C)CCC2(C)C`, the Potency [1] was “inactive” and the Potency [2] was “inactive”.
In the case of `CN1CCN(c2c(F)cc3c(=O)c(C(=O)O)cn4c3c2OCN4C)CC1`, the Potency [1] is reported as “inactive” and the Potency [2] is reported as “inactive”.
For `CC(=O)Oc1ccccc1C(=O)O`, the Potency [1] was “inactive” and the Potency [2] was “inactive”.
For `CCC(C)(Oc1ccc(C2(c3ccc(OC(C)(CC)C(=O)O)cc3)CCCCC2)cc1)C(=O)O` (configuration not stated), the Potency [1] was “inactive” and the Potency [2] was “inactive”.
With `CC(C)(C(=O)NCC(F)(F)C(F)(F)F)C(=O)N[C@@H]1C(=O)Nc2ccccc2-c2ccccc21` the Potency [1] was “inactive” and the activity change, negative = inhibition [2] was -16.5%.
With `N[C@H]1C(O)O[C@H](CO)[C@@H](O)[C@@H]1O` (some centres not stated) the Potency [1] was “inactive” and the activity change, negative = inhibition [2] was -23.2%.
In the case of `O=C1NS(=O)(=O)c2ccccc21`, the Potency [1] is reported as “inactive” and the activity change, negative = inhibition [2] is reported as -23.6%.
For `CC1=NN(c2ccccc2)C(=O)C1`, the Potency [1] was “inactive” and the activity change, negative = inhibition [2] was 0.769% and -7.18%.
In the case of `O=C(Nc1cc(Cl)cc2c1[nH]c1cnccc12)c1cccnc1`, the Potency [1] is reported as “inactive” and the activity change, negative = inhibition [2] is reported as -24.6% [at 27.1 µM].
In the case of `CCCCn1c(=O)n(Cc2ccccc2F)c(=O)c2[nH]c(Cc3ccc(NC(C)=O)cc3)nc21`, the Potency [1] is reported as “inactive” and the Potency [2] is reported as “inactive”.
For `CCCCOCCOc1nc(-c2ccc(C(=O)O)c(F)c2)sc1C`, the Potency [1] was “inactive” and the activity change, negative = inhibition [2] was -25.8%.
For `Cc1cnc(Nc2ccc(OCCN3CCCC3)cc2)nc1Nc1cccc(S(=O)(=O)NC(C)(C)C)c1`, the Potency [1] was 25.1 µM (active) and the Potency [2] was 22.4 µM (active).
With `CCCCCCCC(=O)OCC(O)CO` (configuration not stated) the Potency [1] was “inactive” and the activity change, negative = inhibition [2] was -24.7%.
For `CC(C)(C)NCC(O)c1ccc(O)c(CO)c1` (configuration not stated), the Potency [1] was “inactive” and the Potency [2] was “inactive”.
With `CCOC(=O)C(C)Oc1cccc2c(=O)n(CC(=O)Nc3ccc4c(c3)OCCO4)ccc12` (configuration not stated) the Potency [1] was “inactive” and the activity change, negative = inhibition [2] was -0.424%.
